Bioassay records (PubChem)
An excerpt weighted towards active compounds, which were near 19% of everything screened.
IL-1B inflam inh – inflammasome signaling inhibition, IL-1 beta readout | 360,000 tested, 4.7% active | activity change, % at 57.5 µM | THP-1 LPS/ATP IL-1B secretion, AlphaLISA, 16 h; active compounds read low | AID 743279; in the data active means activity change below about -50%; inconclusive means mostly about -30% to -49%
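THP-1 cells pretreated 1 hr with compounds (up to 57.5 uM final), then stimulated with LPS (250 ng/mL final) plus ATP (1.25 mM final); secreted IL-1B measured by AlphaLISA after 16 hr, decreased signal indicating inhibition.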
DT40 TDP1 no CPT – qHTS for Inhibitors of human tyrosyl-DNA phosphodiesterase 1 (TDP1): qHTS in cells in absence of CPT. Potency, µM (top dose mostly 46.2 µM), without a hit: at the top dose activity change, negative = growth inhibition, hits mostly inhibitors. AID 686978, 2013. 420,000 tested, 15% active. DT40 Tdp1-/- hTDP1 cells, no CPT, ATP luminescence, 48 h; further: potency means the concentration at half of the fitted maximal effect; nearly all actives have a fitted effect of over 55% in size
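No-CPT arm: Tdp1-/-;hTDP1 DT40 cells (400/well) plus compounds, incubated ≥48 hr at 37 °C. Readout CellTiter-Glo luminescence.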
HT1080-NT tox – kills 2HG-producing HT-1080-NT fibrosarcoma cells. 360,000 tested, 1.6% active. HT-1080-NT fibrosarcoma viability, CellTiter-Glo ATP luminescence, 48 h. Potency, µM (series often up to 46.1 µM), for the others: at the top dose activity, negative = less viability, usual class: cytotoxic;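 further: NT is the 2HG producing partner of a matched IDH1 knockdown line; potency means the concentration at half of the fitted maximal effect; 0% = DMSO-treated cells and -100% = media-only wells without cells; nearly all actives have a fitted effect of over 55% in size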
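HT-1080-NT fibrosarcoma cells (2HG-overproducing), 750 cells/well in RPMI with 5% FBS, dosed after 2 h and incubated 48 h at 37C. CellTiter-Glo luminescence normalized to DMSO and no-cell wells; concentration-response curves fitted and classed.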
HT1080 IDH1KD tx – toxicity to HT-1080 IDH1 knockdown cells (counter line). HT-1080 IDH1 knockdown viability, ATP luminescence, 48 h. Potency, µM (doses to about 46.1 µM), without a hit: at the top dose activity, negative = toxicity, usual class: cytotoxic. 360,000 tested, 2% active. AID 686971;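 further: potency means the concentration at half of the fitted maximal effect; 0% = DMSO wells and -100% = cell-free medium wells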
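Using the IDH1-knockdown HT-1080 line run in the same batch and compound series as the NT line, viability after 48 h at 37 °C was determined by CellTiter-Glo luminescence and expressed as % activity.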
DT40 TDP1 CPT – growth inhibition of DT40 Tdp1-/-;hTDP1 cells with camptothecin (screen for TDP1 inhibitors). Potency, µM (titrated, usually from 46.2 µM), inactives show at the highest dose activity change, negative = growth inhibition, hits mostly inhibitors. chicken DT40 Tdp1-/-;hTDP1 cells + 20 nM CPT, ATP luminescence, 48 h. 420,000 tested, 12% active; further: potency means the concentration at half of the fitted maximal effect; nearly all actives have a fitted effect of over 55% in size
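Chicken DT40 Tdp1-/- cells stably complemented with human TDP1 were seeded at 400 cells/well in medium containing 20 nM camptothecin, exposed to pin-transferred compounds, and grown at 37 °C for at least 48 hr. Viability was read as ATP luminescence.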
Numbers without * were called inactive; [ ] = another dose, or the depositor's remark. Unless noted, the call rests on the fitted dose curve; in most records, active means well fitted curve in the direction sought with a large enough effect; inconclusive means small, poorly fitted or top-dose-only effect, or another doubt; inactive means no such curve, though single readings can be large; an effect the other way counts as inactive or inconclusive. Unless noted, on the % scale 0 is the no-effect control and ±100 the full control effect.

For CC(C)=CC1C(C(=O)Nc2ccc(Br)cn2)C1(C)C (centres undefined) the results were IL-1B inflam inh 15, DT40 TDP1 no CPT inconclusive, HT1080-NT tox 9%, HT1080 IDH1KD tx 1% and DT40 TDP1 CPT inconclusive.
Screening Nc1nnc(SCC(=O)Nc2cccc(F)c2)s1 returned DT40 TDP1 no CPT 11% and DT40 TDP1 CPT 15%.
Screening Cc1ccc(Sc2c([N+](=O)[O-])c(=O)n(C)c3ccccc23)cc1 returned IL-1B inflam inh 3, DT40 TDP1 no CPT 13µM*, HT1080-NT tox 4%, HT1080 IDH1KD tx 7% and DT40 TDP1 CPT 15µM*.
`CC(C)c1ccc(NC(=O)C2CCN(S(=O)(=O)c3ccc4c(c3)C(C)(C)C(=O)N4C)CC2)cc1` gave IL-1B inflam inh 50, DT40 TDP1 no CPT inconclusive, HT1080-NT tox -17%, HT1080 IDH1KD tx -14% and DT40 TDP1 CPT 16µM*.
Screening Cn1cc(CNC(=O)c2cc(COc3ccc4c(c3)CCCC4)on2)cn1 returned IL-1B inflam inh -8, DT40 TDP1 no CPT 15µM*, HT1080-NT tox 2%, HT1080 IDH1KD tx 0% and DT40 TDP1 CPT inconclusive.
For COc1ccc(NC(=O)CCN2CCN(c3ccc(F)cc3)CC2)cc1 the results were IL-1B inflam inh -2, DT40 TDP1 no CPT inconclusive, HT1080-NT tox -1%, HT1080 IDH1KD tx 0% and DT40 TDP1 CPT 23µM*.
`CCOc1ccc(NC(=O)CN(C)Cc2cc(=O)n3c(-c4ccccc4)csc3n2)cc1OCC` gave IL-1B inflam inh 19, DT40 TDP1 no CPT inconclusive, HT1080-NT tox -6%, HT1080 IDH1KD tx -1% and DT40 TDP1 CPT inconclusive.
For CCCn1nc(C(=O)Nc2ccc3nc(N4CCOCC4)sc3c2)ccc1=O the results were IL-1B inflam inh 17, DT40 TDP1 no CPT 10µM*, HT1080-NT tox inconclusive, HT1080 IDH1KD tx inconclusive and DT40 TDP1 CPT 9.2µM*.
Screening Cc1ccc(S(=O)(=O)N2CCN(Cc3cc(Br)ccc3O)CC2)cc1 returned DT40 TDP1 no CPT inconclusive and DT40 TDP1 CPT 18µM*.
For CCn1c(=O)c(C(=O)Nc2cc(OC)c(OC)c(OC)c2)nc2ccccc21 the results were DT40 TDP1 no CPT -28% and DT40 TDP1 CPT 1%.
`COC(=O)CSc1cc(C(F)(F)F)nc(-c2ccccn2)n1` gave IL-1B inflam inh inconclusive, DT40 TDP1 no CPT 15%, HT1080-NT tox 0%, HT1080 IDH1KD tx -8% and DT40 TDP1 CPT -4%.
For Cc1ccc(S(=O)(=O)Nc2ccc3c(c2)C(=O)N([C@H](C)CO)C[C@H](C)[C@@H](CN(C)C(=O)NC2CCCCC2)OCCCC[C@@H](C)O3)cc1 the results were IL-1B inflam inh -9, DT40 TDP1 no CPT 13µM*, HT1080-NT tox -10%, HT1080 IDH1KD tx -22% and DT40 TDP1 CPT 21µM*.
`CCOC(=O)c1c(NC(=S)NCC2CCCO2)sc(C)c1C` (centres undefined) gave IL-1B inflam inh 39, DT40 TDP1 no CPT inconclusive, HT1080-NT tox 7%, HT1080 IDH1KD tx 6% and DT40 TDP1 CPT -22%.
Screening CCCCOc1ccc(CN(C)c2ncnc(N)n2)cc1 returned IL-1B inflam inh -4, DT40 TDP1 no CPT inconclusive, HT1080-NT tox inconclusive, HT1080 IDH1KD tx inconclusive and DT40 TDP1 CPT inconclusive.
`FC(F)(F)c1cc(Sc2ccccc2)nc(-c2ccccn2)n1` gave IL-1B inflam inh 5, DT40 TDP1 no CPT 15µM*, HT1080-NT tox 13µM*, HT1080 IDH1KD tx inconclusive and DT40 TDP1 CPT inconclusive.
For COc1ccc(C2/C=C\CN(C(=O)C3CCCC3)CC(=O)N2Cc2ccc(F)cc2)cc1 (centres undefined) the results were IL-1B inflam inh 20, DT40 TDP1 no CPT inconclusive, HT1080-NT tox -6%, HT1080 IDH1KD tx -3% and DT40 TDP1 CPT 21µM*.
CCOC(=O)Cc1cc(=O)[nH]c(/N=C(\N)Nc2ccc(C)c(C)c2)n1 was read as IL-1B inflam inh 0, DT40 TDP1 no CPT inconclusive, HT1080-NT tox -6%, HT1080 IDH1KD tx 0% and DT40 TDP1 CPT inconclusive.
